# Assay results published in PubChem BioAssay AID651898 (Broad Institute, 2012).
# The other results are listed elsewhere or left out. The source made the active and inactive calls. How the calls were made is not given here.
# Experiment: HepG2 hepatoma cell viability loss – plate reader, cherry-pick, two tests, cytotoxicity control, dose response (AID 651898)
# Conditions: max activity: at 12 µM, test 1 unless noted; series mostly up to 26 µM
Compound,max activity,outcome
Cc1c2cnn(CC(=O)NCc3ccccn3)c(=O)c2c(C)n1Cc1ccc(Cl)cc1,"24.2% [at 26 µM, test 1] (inactive)",
Cn1c(=O)c2c(nc(OCc3cccnc3)n2Cc2ccccc2)n(C)c1=O,"-11.3% [at 26 µM, test 1] (inactive)",
C=CCn1c(SCc2c(C(=O)OC)sc(N)c2C(=O)OC)nnc1-c1ccc(Cl)cc1,"-11.6% [at 1.6 µM, test 1] (inactive)",
CC(=O)CSc1nnc(CSc2ncccn2)n1C1CCCCC1,"18.7% [at 1.6 µM, test 1] (inactive)",
C=C(C)CSc1nc(N)c2c3c(sc2n1)CCC3,"-7.76% [at 1.6 µM, test 1] (inactive)",
CCC(CO)Oc1cc(NC(=O)c2cccc(F)c2)c2ncn(C(C)C)c2c1 (configuration not stated),"10.6% [measured here: replicate test 2 max activity, at 0.195 µM, test 2]",inactive
Cc1ccc(Cc2c(C)nc3nc(SCC(=O)NCCN4CCOCC4)nn3c2C)cc1,"-6.95% [at 0.38 µM, test 1] (inactive)",
COc1cc(-c2n[nH]c(=S)n2Cc2ccccc2)cc(OC)c1OC,-15.9% (inactive),
O=c1[nH]c(N2CCN(Cc3ccc4c(c3)OCO4)CC2)nc2c1CCCC2,"-9.65% [at 0.38 µM, test 1] (inactive)",
CC1(C)CC(=O)C=C(c2ccc3ncccc3c2)C1,-17% (inactive),
Cc1nc(=O)c(-c2ccccc2)c(C)n1-c1ccc(Br)cc1,19% (inactive),
